Screening results deposited in PubChem by National Center for Advancing Translational Sciences (NCATS).
Rab9 prom act – Rab9 promoter activation; Huh7 Rab9 promoter-luciferase reporter, luminescence, 24 h; Potency, µM (highest dose often 9.22 µM), for inactives: at the highest dose activation, negative = inhibition, actives largely listed as activators; 2.8% of 320,000 active; AID 485297; further: % of control where 0% means no effect; nearly all actives have a fitted effect of over 60% in size
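Huh7 cells stably carrying Rab9 promoter–luciferase reporter, plated 1500 cells/well, compound added after 2 h and incubated 24 h at 37 °C; luciferase luminescence then read after 10 min with detection reagent.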
ELG1 genotox – induces genotoxicity in HEK293T cells with luciferase-tagged ELG1. HEK293T ELG1-luciferase reporter, luminescence, 16 h. Potency, µM (titrated, usually from 46 µM), for inactives: at the top dose activity change, positive = activation, hits mostly activators. 1.3% of 330,000 active; further: % of control where 0% means no effect; nearly all actives have a fitted effect of over 60% in size
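Genotoxicity was scored as increased ELG1-luciferase reporter signal, measured by ONE-Glo luminescence (30 min, room temperature). Compound or vehicle exposure of the HEK293T reporter cells lasted 16 hr at 37°C.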
NPC1 prom act – activates the NPC1 promoter; Huh7 NPC1 promoter luciferase reporter, 24 h; Potency, µM (highest dose often 9.22 µM), inactives show top-dose activation, hits mostly activators; 2.4% of 320,000 active; AID 485313; further: % of control where 0% means no effect; nearly all actives have a fitted effect of over 60% in size
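Quantitative HTS used a cell-based reporter: Huh7 cells stably bearing the NPC1 promoter upstream of luciferase were treated with compounds for 24 h, and promoter activation was read as luminescence.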
ELG1 repair inh – ELG1-dependent DNA repair inhibition; HEK293T ELG1-luciferase reporter, luminescence, 16 h; DNA damage induced by 5-fluorouridine; Potency, µM (top dose mostly 46.1 µM), for inactives: at the highest dose activity change, negative = inhibition, actives largely listed as inhibitors; 2.3% of 330,000 active; AID 504467; further: on the % scale 0 is the no-effect control and ±100 the full control effect; nearly all actives have a fitted effect of over 55% in size
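5-Fluorouridine DNA damage + compound/DMSO, 2,000 cells/well, 16 h, 37 °C/5% CO2. ONE-Glo, 30 min RT, luminescence. Readout = decrease in reporter signal.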
FLuc modulator – counter-screen for miR-21 project: firefly luciferase inhibitors or activators | P08659 | purified FLuc, Km substrates, luminescence inhibition | Potency, µM (doses to about 57.5 µM), for the others: at the top dose activity change, negative = inhibition, most hits filed as inhibitors | 6.9% of 360,000 active;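 further: plate controls were vehicle for no effect and reference inhibitor for full effect; nearly all actives have a fitted effect of over 55% in size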
Target sequence (P08659 whole entry, looked up): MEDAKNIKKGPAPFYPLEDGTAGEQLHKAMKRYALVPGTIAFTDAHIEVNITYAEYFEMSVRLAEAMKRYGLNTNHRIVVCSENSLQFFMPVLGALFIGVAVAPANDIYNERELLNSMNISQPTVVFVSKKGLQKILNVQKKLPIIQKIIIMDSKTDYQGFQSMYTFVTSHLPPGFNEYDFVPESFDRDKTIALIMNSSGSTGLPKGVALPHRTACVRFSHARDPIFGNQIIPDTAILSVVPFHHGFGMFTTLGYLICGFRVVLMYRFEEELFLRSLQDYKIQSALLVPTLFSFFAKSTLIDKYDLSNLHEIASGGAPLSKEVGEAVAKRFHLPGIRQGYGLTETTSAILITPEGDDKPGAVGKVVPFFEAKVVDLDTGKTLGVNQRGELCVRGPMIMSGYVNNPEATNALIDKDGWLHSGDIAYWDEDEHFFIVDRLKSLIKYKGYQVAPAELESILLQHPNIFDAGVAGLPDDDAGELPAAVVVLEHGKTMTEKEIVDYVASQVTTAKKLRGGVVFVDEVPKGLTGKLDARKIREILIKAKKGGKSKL
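Purified P. pyralis luciferase, 10 nM final, with Km-level 10 uM D-luciferin and 10 uM ATP in 50 mM Tris acetate pH 7.5, 10 mM Mg acetate, 0.01% Tween-20, 0.05% BSA; 6-point qHTS titration about 60 µM downward; luminescence read.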
SMN2 splice enh – increases expression of the SMN2 splice variant | HEK293 SMN2-luciferase splicing reporter, luminescence, 30-36 h | Potency, µM (top dose mostly 46.1 µM), without a hit: at the top dose activity change, positive = activation, actives largely listed as activators | 2.8% of 210,000 active | AID 1458; further: % of control where 0% means no effect; nearly all actives have a fitted effect of over 55% in size
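qHTS luciferase splicing reporter: luminescence rises when SMN2 exon 7 is included in transfected HEK293 cells. Compound exposure lasted 30-36 h at 37C, with 4.5 mM final sodium butyrate as control, followed by a ONE-Glo read.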
The depositor's hits bear a star; [ ] = remark or other dose. An excerpt weighted towards active compounds, which were near 9.2% of everything screened. The call rests on the fitted dose curve; in most records, active means well fitted curve in the direction sought with a large enough effect; inconclusive means small, poorly fitted or top-dose-only effect, or another doubt; inactive means no such curve, though single readings can be large; an effect the other way counts as inactive or inconclusive. Potency means the concentration at half of the fitted maximal effect.

What do the screens show for `Cc1[nH]c2ccccc2c1C(=O)CSC(=S)N1CCOCC1`?
Rab9 prom act: inconclusive; ELG1 genotox: 10%; NPC1 prom act: 21%; ELG1 repair inh: inconclusive; FLuc modulator: 21µM*

What do the screens show for `CCCCCCCC1=Cc2ccc(F)cc2C(C(C(C)=O)C(=O)OC)N1C(=O)OC` (stereo not given)?
SMN2 splice enh: 6%

How did Fc1ccc(/C=N/Nc2cc(N3CCOCC3)ncn2)cc1 do in these assays?
Rab9 prom act: inconclusive; ELG1 genotox: 17%; NPC1 prom act: inconclusive; ELG1 repair inh: inconclusive; FLuc modulator: inconclusive

Results for O=C(N/N=C/c1ccco1)c1cc(-c2ccncc2)nc2ccccc12 ?
Rab9 prom act: -4%; ELG1 genotox: 3%; NPC1 prom act: -15%; ELG1 repair inh: -10%; FLuc modulator: inconclusive

What do the screens show for `COc1ccccc1C/C(N)=N/OC(=O)c1cccc([N+](=O)[O-])c1C`?
Rab9 prom act: -5%; ELG1 genotox: -8%; NPC1 prom act: -4%; ELG1 repair inh: 23µM*; FLuc modulator: 1%; SMN2 splice enh: 4%

What do the screens show for `NC(=O)[C@H]1CC2(CC(c3cccc(NC(=O)COc4ccc(Cl)cc4)c3)=NO2)CN1C(=O)Cc1ccc([N+](=O)[O-])cc1` (stereo not given in full)?
Rab9 prom act: -34%; ELG1 genotox: -14%; NPC1 prom act: -35%; ELG1 repair inh: 2.1µM*; FLuc modulator: 9.5µM*

How did COC(=O)c1cc(NC(=O)c2cc(-c3ccc(OC)cc3)oc2C(F)(F)F)ccc1N1CCOCC1 do in these assays?
Rab9 prom act: -5%; ELG1 genotox: -11%; NPC1 prom act: -1%; ELG1 repair inh: 23µM*; FLuc modulator: inconclusive

Results for Cc1ccc(S(=O)(=O)N2CCN(C(=O)COC(=O)/C=C/c3ccccc3F)CC2)c(C)c1 ?
Rab9 prom act: 3%; ELG1 genotox: 2%; NPC1 prom act: 0%; ELG1 repair inh: -1%; FLuc modulator: -2%

How did O=C(CN1C(=O)COc2ccc(S(=O)(=O)N3CCCC3)cc21)NC1CCCCCCC1 do in these assays?
Rab9 prom act: -3%; ELG1 genotox: 1%; NPC1 prom act: -1%; ELG1 repair inh: 8%; FLuc modulator: -2%; SMN2 splice enh: -5%

Results for COc1ccc(OC)c(NC(=O)CCc2nc(-c3ccc(C)cc3)no2)c1 ?
FLuc modulator: inconclusive; SMN2 splice enh: 21%

How did Cc1ccc(S(=O)(=O)NCC(=O)OCC(=O)NCc2cccs2)cc1 do in these assays?
Rab9 prom act: -2%; ELG1 genotox: -2%; NPC1 prom act: -4%; ELG1 repair inh: 29%; FLuc modulator: 2%

Results for CCOC(=O)c1c(C)[nH]c(C(=O)OCC(=O)N2CCN(S(=O)(=O)c3ccc(C)cc3C)CC2)c1C ?
Rab9 prom act: -9%; ELG1 genotox: -6%; NPC1 prom act: 0%; ELG1 repair inh: 13µM*; FLuc modulator: 0%

How did COC(=O)c1sc(N)c(C(=O)OC)c1COC(=O)CCNS(=O)(=O)c1ccc(C)cc1 do in these assays?
Rab9 prom act: -1%; ELG1 genotox: -6%; NPC1 prom act: -1%; ELG1 repair inh: 10µM*; FLuc modulator: -1%; SMN2 splice enh: -8%

How did CCN(c1ccccc1)c1nnc(NC(=O)Nc2ccc(Br)cc2F)s1 do in these assays?
FLuc modulator: 5%

How did O=C(OCC(=O)N1CCOCC1)c1ccc2c(c1)OCCO2 do in these assays?
Rab9 prom act: 20%; ELG1 genotox: 7%; NPC1 prom act: 29%; ELG1 repair inh: inconclusive; FLuc modulator: -18%; SMN2 splice enh: 20%

What do the screens show for `CCn1c(SCC(=O)N2CCc3ccccc3C2)nc2sc(C)c(C)c2c1=O`?
Rab9 prom act: 3%; ELG1 genotox: -5%; NPC1 prom act: -1%; ELG1 repair inh: -19%; FLuc modulator: 0%; SMN2 splice enh: 2%

Results for CCN(C(=O)CC(C)C)c1nnc(Cn2nnc3ccccc32)s1 ?
Rab9 prom act: -12%; ELG1 genotox: -1%; NPC1 prom act: -11%; ELG1 repair inh: 8.2µM*; FLuc modulator: -10%; SMN2 splice enh: -53%

Results for CC(=O)Nc1ccc(-c2cc(C(=O)O)c3cc4ccccc4cc3n2)cc1 ?
SMN2 splice enh: 0%[9.22 µM]

How did CC(=O)Nc1ccc(/C=N/N2CCCCC2)cc1 do in these assays?
Rab9 prom act: 4.5µM*; ELG1 genotox: inconclusive; NPC1 prom act: 3.2µM*; ELG1 repair inh: inconclusive; FLuc modulator: 27µM*; SMN2 splice enh: 14µM*

What do the screens show for `CC(=O)Nc1ccc(/C=C/c2ccc3cccc([N+](=O)[O-])c3n2)cc1`?
Rab9 prom act: -1%; ELG1 genotox: -3%; NPC1 prom act: 17%; ELG1 repair inh: -10%; FLuc modulator: inconclusive

Results for CN(C)C(=O)CCC(=O)N1CCCC(C(=O)c2ccc(C(F)(F)F)cc2)C1 (stereo not given) ?
Rab9 prom act: 6%; ELG1 genotox: 1%; NPC1 prom act: -2%; ELG1 repair inh: -4%; FLuc modulator: 2%

How did CCOC(=O)NC1=NCC(C)S1 (stereo not given) do in these assays?
Rab9 prom act: 11%; ELG1 genotox: 3%; NPC1 prom act: 0%; ELG1 repair inh: 7%; FLuc modulator: 2%

What do the screens show for `CN1CCN(C(=O)c2cnn3c(C(F)(F)F)cc(-c4ccc5c(c4)OCO5)nc23)CC1`?
Rab9 prom act: 2%; ELG1 genotox: inconclusive; NPC1 prom act: 0%; ELG1 repair inh: 5.8µM*; FLuc modulator: 1%

Results for CCC(=O)N1CCc2cc(Br)cc(S(=O)(=O)N3CCCCC3CC)c21 (stereo not given) ?
Rab9 prom act: 7%; ELG1 genotox: -25%; NPC1 prom act: -4%; ELG1 repair inh: -3%; FLuc modulator: 1%

What do the screens show for `CC(=O)Nc1ccc(C(=O)COC(=O)C2CCCCC2)c(F)c1`?
Rab9 prom act: 2%; ELG1 genotox: 6%; NPC1 prom act: 2%; ELG1 repair inh: inconclusive; FLuc modulator: 0.67µM*

Results for c1ccc(-c2noc(-c3cccnc3)n2)nc1 ?
Rab9 prom act: 2µM*; ELG1 genotox: 5.2µM*; NPC1 prom act: 2.8µM*; ELG1 repair inh: inconclusive; FLuc modulator: 13µM*; SMN2 splice enh: 11µM*
